NTMT1 inh – blocks human N-terminal methyltransferase 1 activity; Q9BV86; NTMT1 MTase-Glo SAH luminescence, purified enzyme; hit rate 2.5% among 59,000; Potency, µM (top dose mostly 114 µM), inactives show at the top dose activity change, negative = inhibition, most hits filed as inhibitors;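 further: potency means the concentration at half of the fitted maximal effect; plate controls were DMSO vehicle for no effect and no enzyme for full effect; nearly all actives have a fitted effect of over 65% in size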
Target sequence (Q9BV86 whole entry, looked up): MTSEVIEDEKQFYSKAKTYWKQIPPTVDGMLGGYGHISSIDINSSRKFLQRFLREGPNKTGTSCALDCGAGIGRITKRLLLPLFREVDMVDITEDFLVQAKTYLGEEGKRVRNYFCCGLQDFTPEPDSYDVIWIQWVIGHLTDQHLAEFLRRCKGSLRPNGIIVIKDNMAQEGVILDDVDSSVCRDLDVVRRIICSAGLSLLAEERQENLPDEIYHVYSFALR
HTT-AS act – activates huntingtin-antisense promoter activity; HEK293 HTT-AS promoter firefly luciferase reporter, 24 h; response scale: percent change from vehicle, -100% = no light; Potency, µM (highest dose often 57.5 µM), for inactives: at the highest dose activity change, positive = activation, most hits filed as activators; hit rate 0.24% among 48,000; AID 1508624; further: potency means the concentration at half of the fitted maximal effect; nearly all actives have a fitted effect of over 55% in size
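Firefly luciferase signal from promoter-reporter HEK293 cells was scaled between vehicle (0%) and zero RLU (-100%). Compounds were tested at final concentrations of up to 57.5 uM over 24 h at 37 degrees C. PTC124 at 50 uM final served as control inhibitor.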
HTT prom inh – inhibits huntingtin promoter activity; hit rate 0.93% among 48,000; Potency, µM (highest dose often 57.5 µM), for inactives: at the highest dose activity change, negative = inhibition, actives largely listed as inhibitors; AID 1508623; HEK293 HTT promoter firefly luciferase reporter, 24 h; further: potency means the concentration at half of the fitted maximal effect; nearly all actives have a fitted effect of over 50% in size
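Firefly luciferase readout (Dual-Glo, 10 min RT) after 24 h, 37 °C compound exposure (final up to 57.5 uM) of HEK293 reporter cells cultured 24 h beforehand; PTC124 at 50 uM final as control inhibitor; activity scaled vehicle 0%, zero RLU -100%.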
DYRK1A inh-1 – inhibitors of human DYRK1A kinase. shares compounds with NTMT1 inh. recombinant DYRK1A, Kinase-Glo ATP depletion luminescence. Potency, µM (doses to about 76.9 µM), inactives show top-dose activity change, negative = inhibition, actives largely listed as inhibitors. hit rate 80% among 100
CLK4 inh-1 – CLK4 kinase inhibition, SAR round 2. shares compounds with NTMT1 inh. recombinant Clk4, Kinase-Glo ATP luminescence, 4.5 h. Potency, µM (titrated, usually from 76.9 µM), for the others: at the top dose activity, negative = inhibition, most hits filed as inhibitors. hit rate 90% among 90. AID 493204
CLK4 inh-2 – blocks human CLK4 kinase in radiometric assay; hit rate 100% among 65; Potency, µM, most hits filed as inhibitors; Reaction Biology kinase assay, 10 uM ATP; shares compounds with NTMT1 inh; calls by dose curve
DYRK1A inh-2 – inhibitors of human DYRK1A kinase. AID 504424. Potency, µM, hits mostly inhibitors. Reaction Biology kinase assay, 10 uM ATP. shares compounds with NTMT1 inh. hit rate 90% among 65;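 active means compounds that showed inhibition of Dyrk1a and received a fitted potency; inactive means compounds that showed no inhibition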
CLK2 RBC – inhibitors of human CLK2 kinase | shares compounds with NTMT1 inh | Reaction Biology kinase assay, 10 uM ATP | Potency, µM, actives largely listed as inhibitors | hit rate 90% among 65;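 active means compound that inhibits Clk2 kinase in the dose series, with an IC50 potency reported; inactive means no inhibition seen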
CLK3 inh – blocks human CLK3 kinase activity; shares compounds with NTMT1 inh; recombinant CLK3 kinase assay, 10 uM ATP; Potency, µM, usual class: inhibitors; hit rate 40% among 65;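 active means compounds that inhibited Clk3 enough in the ten-dose series to give a half-maximal potency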
DYRK1B inh – DYRK1B kinase inhibition; shares compounds with NTMT1 inh; Recombinant Dyrk1b kinase assay, 10 uM ATP; Potency, µM, usual class: inhibitors; hit rate 80% among 65; AID 504429;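 active means compounds whose dose response shows an inhibitor phenotype against the kinase Dyrk1b; inactive means compounds showing no inhibitor phenotype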
CLK1 RBC – inhibitors of human CLK1 kinase. recombinant Clk1 kinase assay, 10 uM ATP. Potency, µM, most hits filed as inhibitors. shares compounds with NTMT1 inh. hit rate 90% among 65. AID 504430;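 active means compounds that block the splicing kinase Clk1 enough to give a fitted half-inhibition concentration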
USP2 K63 confirm – USP2a inhibition confirmed on K63 diubiquitin | USP2 cleavage of DiUb K63-3IQF, fluorescence kinetic | hit rate 80% among 30 | shares compounds with NTMT1 inh | Potency, µM (highest dose often 57.5 µM), for inactives: at the highest dose activity change, negative = inhibition, usual class: inhibitors
Casp6 counter – inhibits human caspase-6 in USP2a selectivity assay; Caspase 6 enzyme, Caspase-Glo 6 luminescence; 30 tested, under 10 active; shares compounds with NTMT1 inh; activity change, negative = inhibition, % at 46.1 µM
NNMT counter – blocks human NNMT methyltransferase. shares compounds with NTMT1 inh. NNMT MTase-Glo luminescence, SAH detection. Potency, µM (titrated, usually from 57.1 µM), for the others: top-dose activity, negative = inhibition, most hits filed as inhibitors. hit rate 10% among 120
Target sequence (P40261 whole entry, looked up): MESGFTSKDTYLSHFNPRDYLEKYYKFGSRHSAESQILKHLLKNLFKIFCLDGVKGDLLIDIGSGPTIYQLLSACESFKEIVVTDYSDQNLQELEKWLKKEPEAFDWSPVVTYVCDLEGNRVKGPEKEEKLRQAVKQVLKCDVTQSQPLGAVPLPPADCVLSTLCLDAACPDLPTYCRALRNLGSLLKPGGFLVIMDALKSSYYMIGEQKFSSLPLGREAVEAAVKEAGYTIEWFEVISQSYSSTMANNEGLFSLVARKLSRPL
Numbers without * were called inactive; [ ] = dose if it differs, or a comment. This is one part of a sample in which hits are shown more often than they occur. Unless noted, the call rests on the fitted dose curve; in most records, active means well fitted curve in the direction sought with a large enough effect; inconclusive means small, poorly fitted or top-dose-only effect, or another doubt; inactive means no such curve, though single readings can be large; an effect the other way counts as inactive or inconclusive.

What do the screens show for `O=C(NCc1ccccc1)[C@H](Cc1ccccc1)NC(=O)[C@H]1O[C@@H]1C(=O)NCCc1ccc(O)cc1`?
NTMT1 inh: 7%

How did CC(=O)c1ccc(-c2ccc3ncnc(NCc4ccc(C)o4)c3c2)o1 do in these assays?
NTMT1 inh: inconclusive; CLK4 inh-1: 0.29µM*; CLK4 inh-2: 0.56*; DYRK1A inh-2: 5.8µM*; CLK2 RBC: 6.9µM*; CLK3 inh: inactive; DYRK1B inh: 10µM*; CLK1 RBC: 7µM*

How did Cc1nc(CN(C)c2ncnc3cc(-c4ccc5c(c4)OCO5)ccc23)cs1 do in these assays?
NTMT1 inh: inconclusive; DYRK1A inh-1: 9.2µM*; CLK4 inh-2: 15*; DYRK1A inh-2: inactive; CLK2 RBC: inactive; CLK3 inh: inactive; DYRK1B inh: inactive; CLK1 RBC: inactive

What do the screens show for `Cc1noc(C)c1-c1ccc2ncnc(NCc3ccc(-c4ccccc4)cc3)c2c1`?
NTMT1 inh: 2%

Results for COc1cc(N2CCN(C(C)=O)CC2)ccc1Nc1ncc(Cl)c(Nc2ccc(N3CCN(C(C)=O)CC3)cc2OC)n1 ?
NTMT1 inh: 20µM*; NNMT counter: inconclusive

What do the screens show for `COc1cccc(-c2ccc(CNc3ccc(N4CCN(C(=O)OC(C)(C)C)CC4)cc3)o2)c1`?
NTMT1 inh: 1%

How did FC1(F)Oc2ccc(-c3ccc4ncnc(NCc5cccs5)c4c3)cc2O1 do in these assays?
NTMT1 inh: 6%; DYRK1A inh-1: inconclusive

What do the screens show for `COc1ccc(CN(C(=O)c2cc3ccccc3oc2=O)C2CCS(=O)(=O)C2)cc1` (stereo not given)?
NTMT1 inh: 10%; HTT-AS act: inconclusive; HTT prom inh: 8%

What do the screens show for `CCC(C(=O)NCCc1cc(OC)ccc1OC)n1nc(C)c2c(C)n(-c3ccccc3)nc2c1=O` (stereo not given)?
NTMT1 inh: -18%; HTT-AS act: -12%; HTT prom inh: inconclusive

How did CC(C)c1ccc(NC(=O)c2ccc3c(c2)CCN3S(=O)(=O)c2ccccc2)cc1 do in these assays?
NTMT1 inh: 19%; HTT-AS act: -15%; HTT prom inh: -27%

Results for CC(=O)c1cccc(NC(=O)c2cccn2-c2nnc(N3CCCCC3)s2)c1 ?
NTMT1 inh: inconclusive; HTT-AS act: -4%; HTT prom inh: -9%

What do the screens show for `CC(=O)Nc1ccc(S(=O)(=O)Nc2nccs2)cc1`?
NTMT1 inh: 28%; USP2 K63 confirm: -1%; Casp6 counter: -28

What do the screens show for `CC(C)c1ccc(-c2cc(=O)c3ccccc3o2)cc1`?
NTMT1 inh: 0%[57.5 µM]

What do the screens show for `O=C(/C=C/c1ccc(O)cc1)O[C@H]1[C@@H]2C=CO[C@@H](O[C@@H]3O[C@H](CO)[C@@H](O)[C@H](O)[C@H]3O)[C@@H]2[C@@]2(CO)O[C@@H]12`?
NTMT1 inh: 14%[29.8 µM]

Results for Cc1ccc(C)c(N2CCN(CCCNC(=O)c3ccc4nc(N5CCC(C)CC5)sc4c3)CC2)c1 ?
NTMT1 inh: inconclusive; HTT-AS act: inconclusive; HTT prom inh: -84%

How did O=C(Nc1ncc(Cc2ccccc2)s1)c1ccc(-c2cccc([N+](=O)[O-])c2)o1 do in these assays?
NTMT1 inh: 10%

Results for CN1CCC(c2cn(C)c3ccc(OS(=O)(=O)c4c(F)cccc4F)cc23)CC1 ?
NTMT1 inh: 12%[57.5 µM]

How did CN1C2CCC1CC(OC(=O)[C@H](CO)c1ccccc1)C2 (stereo not given in full) do in these assays?
NTMT1 inh: 2%[57.5 µM]

How did CC(=O)NC(C(=O)OC1CCC(C)(C)C2CC=C3C(=O)OCC3(O)C12C)C(C)C (stereo not given) do in these assays?
NTMT1 inh: 6%[29.8 µM]

Results for Cc1ccc(S(=O)(=O)Nc2cnccc2C(=O)Nc2nc(-c3cccc(C)c3)cs2)cc1 ?
USP2 K63 confirm: 1.9µM*; Casp6 counter: -14

Results for Cc1ccc(S(=O)(=O)Nc2ccc(C(=O)Nc3nc(-c4ccccc4)cs3)c(Cl)c2)cc1 ?
NTMT1 inh: 15%

Results for CS(=O)(=O)CCNCc1ccc(-c2ccc3ncnc(Nc4ccc(OCc5cccc(F)c5)c(Cl)c4)c3c2)o1 ?
NTMT1 inh: 9%; HTT-AS act: -22%; HTT prom inh: inconclusive; CLK4 inh-1: -10%

What do the screens show for `CCOc1ccc(NC(=O)C(=O)NCc2ccco2)cc1`?
NTMT1 inh: -2%; HTT-AS act: 16%; HTT prom inh: -18%[11.5 µM]

How did O=C(Nc1ccc(S(=O)(=O)Nc2nccs2)cc1)c1cc(-c2ccccc2)nc2ccccc12 do in these assays?
NTMT1 inh: -19%; USP2 K63 confirm: 1.7µM*; Casp6 counter: -2

What do the screens show for `Cc1nnc(-c2ccccc2[N+](=O)[O-])n1CCCn1ccnc1`?
NTMT1 inh: 6%

Results for COc1cc(-n2cnc3cc(-c4ccc(Cl)cc4)sc3c2=O)ccc1OCCN1CCCC1 ?
NTMT1 inh: -7%[57.5 µM]

How did CN1CCc2cc3c(cc2C(=O)Cc2cc4c(cc2C1)OCO4)OCO3 do in these assays?
NTMT1 inh: 6%[29.8 µM]

How did Cc1cc(C(=O)N2CCN(c3ccccc3)CC2)c2c(C)nn(-c3cccc(F)c3)c2n1 do in these assays?
NTMT1 inh: -5%; HTT-AS act: -11%; HTT prom inh: -14%

What do the screens show for `CCCN1CCN(CCCNC(=O)c2ccc3c(c2)sc2nc(-c4ccc(OCC)cc4)cn23)CC1`?
NTMT1 inh: inconclusive; HTT-AS act: -4%; HTT prom inh: -4%

Bioassay records: PubChem, National Center for Advancing Translational Sciences (NCATS)
